# Compound activity as filed in PubChem.
# LASV entry inh: blocks Lassa virus binding to or entry into cells | Lassa virus pseudotype entry inhibition, cell reporter | Potency, µM (series often up to 37.9 µM), for inactives: at the highest dose activity change, negative = inhibition, usual class: inhibitors | actives 1.2% (n = 300,000); calls by dose curve; tested in HEK293 cells; note: potency is the fitted concentration of half-maximal effect; % is set by controls: 0 for no effect and ±100 for the full control effect; nearly all actives have a fitted effect of over 50% in size
# Cycloheximide cs: affects cycloheximide protein synthesis inhibition readout, counter-screen | cell reporter, cycloheximide protein synthesis inhibition counterscreen | max response, % | actives 12% (n = 300,000) | AID 2314; in the data active = max response mostly above about 13%, no sharp cut-off; inactive = mostly below about 14%; note: read at 38.3 µM for the half of the compounds with a filed dose; 0% is about no effect
# Pf growth 96h: inhibits malaria parasite growth, 96 h; P. falciparum luciferase reporter growth, 96 h; Potency, µM (top dose mostly 28.7 µM), without a hit: top-dose activity change, negative = inhibition, hits mostly inhibitors; actives 6.9% (n = 320,000); AID 504834; note: potency is the fitted concentration of half-maximal effect; % is set by controls: 0 for no effect and ±100 for the full control effect
#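 Two parasite generations (96 h, 37 C, 5% CO2) of compound exposure in infected erythrocytes (0.05% parasitemia, 2% hematocrit). Luciferase-reporter P. falciparum; decreased luminescence indicates inhibited growth, aimed at apicoplast-acting delayed death.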
# Pf growth 48h: P. falciparum growth inhibition at 48 hours (one generation). P. falciparum luciferase growth in erythrocytes, 48 h. Potency, µM (top dose mostly 28.7 µM), for the others: at the highest dose activity change, negative = inhibition, most hits filed as inhibitors. actives 5.9% (n = 310,000). AID 504832; note: potency is the fitted concentration of half-maximal effect; % is set by controls: 0 for no effect and ±100 for the full control effect
#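 A one-generation exposure of luciferase-tagged malaria parasites in RPMI 1640/Albumax erythrocyte culture, 37 C and 5% CO2. Inhibition is inferred from decreased luminescence after adding detection reagent.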
# Shiga inhibitor: Shiga toxin inhibition; Vero cells, Shiga toxin protein synthesis inhibition reporter; actives 9.2% (n = 290,000); AID 2315; inhibition, % at 38.7 µM; in the data active = inhibition mostly above about 28%, no sharp cut-off; inactive = mostly below about 43%; note: 0% is about no effect
# Marburg entry inh: blocks Marburg virus binding to or entry into cells. Marburg virus pseudotyped entry inhibition, cell reporter. actives 1.8% (n = 300,000). Potency, µM (series often up to 37.8 µM), inactives show at the highest dose activity change, negative = inhibition, usual class: inhibitors. AID 540276; calls by dose curve; tested in HEK293 cells; note: potency is the fitted concentration of half-maximal effect; % is set by controls: 0 for no effect and ±100 for the full control effect
# An asterisk follows results filed as active; ? = inconclusive; / = not tested or not shown; + = active, no number; [ ] = dose if it differs, or a comment. Hits are enriched below; roughly 19% of the tested compounds scored in any of these assays. Unless noted, calls come from the whole dose curve; as a rule, active = well fitted inhibition curve with a large enough effect; inconclusive = small, poorly fitted or top-dose-only effect, or another doubt; inactive = no such curve, though single readings can be large or run the other way.
SMILES,LASV entry inh,Cycloheximide cs,Pf growth 96h,Pf growth 48h,Shiga inhibitor,Marburg entry inh
COc1c(C)cc(C(=O)C2CCCN(C(=O)c3cc(C)on3)C2)cc1C (centres undefined),-29.7%[46.1 µM],2.4,?,-11.4%,-5.2,?
CC(=O)NCc1nc2ccccc2n1Cc1ccccc1F,-17.6%,-3.2,2.08µM*,34.5%,-4.1,4.9%
NS(=O)(=O)c1cccc(NC(=O)c2cccc3c(Br)cccc23)c1,/,-4.8,-1.9%,36.7%,/,/
CSc1ccc(S(=O)(=O)N2CCC(C(=O)NC3CC3)CC2)cc1,6.2%,-5.3,-8.8%,4.15µM*,2.8,3.0%[46.1 µM]
C(=N\c1nccs1)/c1c[nH]c2ccccc12,-14.0%,-1.7,30.1%,9.7%,-16.2,6.3%[46.1 µM]
Cc1ccn2cc(CNS(=O)(=O)c3ccc(Cl)s3)nc2c1,/,11.1,?,/,22.4,/
Cc1cccc(C(=O)Nc2ccc(C(=O)N/N=C/c3ccc4c(c3)OCO4)cc2)c1,?,-5.5,2.2%,?,-4.1,?
CCCC(=O)Nc1nnc(S(=O)(=O)N(CC)c2ccc(OC)cc2)s1,-25.1%,10.5,26.8%,12.0%,-8.3,-2.0%
O=C(Nc1cc(Cl)ccc1Cl)c1ccc(-c2ccccc2)cc1,13.8%,17.2*,?,54.3%,34.8,?
C/C=C/C=C/C(=O)N1CC[C@]23c4ccccc4N[C@H]4N(C)c5cccc6c5[C@]42CCN([C@H]6C2OC2(C)C)[C@H]13 (some centres undefined),/,-2.9,38.4%,11.7µM*,-4.7,/
O=C(CCN1C(=O)c2ccccc2C1=O)Nc1ccc2c(c1)OCCO2,23.6%[14.3 µM],18.1*,/,19.5%,+,2.6%
C/C(=N\Nc1cc(C)nc(NCc2ccccc2)n1)c1cccc([N+](=O)[O-])c1,/,1.0,?,?,22.8,/
O=C(Nc1ccccc1)N(Cc1ccc2c(c1)OCO2)Cc1nc2ccccc2c(=O)[nH]1,3.0%,2.6,?,?,-12.5,0.9%
Cc1cc(=O)oc2cc(NC(=O)c3ccc(OC(F)F)cc3)ccc12,?,21.4*,56.3%,56.3%,43.2*,17.3%[46.1 µM]
CCOc1ccc(OCC)c(NC(=O)CCS(=O)(=O)c2ccc(Br)s2)c1,-3.7%,14.9*,/,?,32.6,-29.1%
CN(Cc1cccc(F)c1)C(=O)c1ccc2c(=O)n3c(nc2c1)CCC3,6.3%[46.1 µM],-0.9,6.1%,-5.8%,1.7,13.7%[46.1 µM]
CCS(=O)(=O)c1ccc2oc(Nc3ccccc3Br)nc2c1,-3.7%,35.0*,184.1%,295.9%,79.3*,-3.0%[46.1 µM]
Cc1c(C#N)c(N)nc2c3c(sc12)NC(=O)CC3c1ccccc1 (centres undefined),1.0%,-2.0,9.4%,-19.0%,-10.8,?
Cc1ccc(NS(=O)(=O)c2cccc(C(=O)NCC(c3ccco3)N3CCCC3)c2)cc1 (centres undefined),/,/,?,13.1µM*,/,/
O=C(O)c1ccc(/C=N/Nc2nc3ccccc3[nH]2)cc1,?,16.1*,15.4%,37.7%,24.0,10.9%[46.1 µM]
CCC(C)NC(=O)c1ccc2nc(-c3ccc(OC)c(OC)c3)c(-c3ccc(OC)c(OC)c3)nc2c1 (centres undefined),/,8.3,13.1µM*,2.94µM*,-10.8,/
CCCCC(=O)Nc1ccccc1N1CCN(c2ccccc2)CC1,22.1%[46.1 µM],-2.1,14.7%,-28.0%,29.3,-12.0%[46.1 µM]
Cc1ccc(OCC(=O)Nc2ccccc2C(=O)N2CCCC2)cc1,?,8.6,-23.0%,10.1%,6.6,?
CC(=O)c1ccc(-c2ccc(C(=O)NC3CCCCCC3)o2)cc1,0.6%,27.5*,?,?,41.3*,9.7%[46.1 µM]
CCOc1ccc(CCNC(=O)c2ccc(S(=O)(=O)N3CCCC3)cc2)cc1OCC,?,/,?,11.7µM*,/,-27.5%[46.1 µM]
SMILES,LASV entry inh,Cycloheximide cs,Pf growth 96h,Pf growth 48h,Shiga inhibitor,Marburg entry inh
COc1ccccc1CNC(=O)Cc1ccc(OC)c(OC)c1,-18.7%[46.1 µM],-2.0,-20.5%,9.4%,-5.0,15.4%[46.1 µM]
O=C(CNc1ccccc1)N/N=C/c1ccc2c(c1)OCCO2,-2.1%,34.1*,36.7%,38.5%,47.5*,28.2%
Cc1c(C(=O)Nc2ccncc2)sc2nc(-c3ccc(F)cc3)cn12,/,16.8*,2.33µM*,2.33µM*,23.9,/
CCN1CCCC1CNCc1cccc(OC)c1OCc1ccccc1F (centres undefined),-27.7%,-1.7,?,/,-7.4,?
COc1ccc(C(=O)Nc2nc3ccccc3c(=O)[nH]2)cc1,?,43.9*,/,161.0%,82.5*,?
Cc1cc2cc3c(cc2nc1SCC(=O)N1c2ccccc2CC1C)OCO3 (centres undefined),?,0.2,?,?,-3.7,?
Cc1cccc(NC(=O)NC2CCCCCCC2)c1,/,41.5*,42.9%,59.9%,92.6*,/
CN1/C(=C\C(=O)c2ccco2)c2ccccc2CC1(C)C,3.2%,1.0,9.28µM*,-0.2%,-4.3,-19.1%
COc1ccccc1NC(=O)C(C)OC(=O)c1cc2ccccc2[nH]1 (centres undefined),/,/,?,9.28µM*,/,/
COc1ccc(C(=O)NCCOc2ccccc2Cl)c(OC)c1OC,/,53.7*,6.6%,100.5%,99.4*,-4.6%
CCCc1cc(-c2[nH]ncc2-c2ccc3c(c2)OCCCO3)c(O)cc1O,?,10.4,13.1µM*,?,-17.4,14.6µM*
C=CCN1C(=O)NC(c2ccc(OC)cc2)(C(F)(F)F)S/C1=C(\C#N)c1nnc(N2CCOCC2)n1-c1ccccc1 (centres undefined),?,-2.1,?,-1.5%,-3.2,?
COc1ccc2c(CNCc3cccs3)c(C(=O)O)n(Cc3ccccc3)c2c1,-13.4%[46.1 µM],/,/,/,/,/
O=c1c(O)c(-c2ccc(O)cc2O)oc2cc(O)cc(O)c12,?,0.8,-10.3%,-10.4%,-3.6,?
N#Cc1ccc(CSc2nc3c(c(=O)[nH]2)CCCC3)cc1,11.4%[46.1 µM],/,/,/,/,-3.7%[46.1 µM]
Cc1nn(CC(=O)Nc2sc3c(c2C#N)CCC(C(C)(C)C)C3)c(C)c1[N+](=O)[O-] (centres undefined),0.2%,-0.9,30.3%,-0.6%,29.4,2.3%
CCOC(=O)c1ccc2nc(NC(=O)c3cccs3)sc2c1,?,39.3*,292.2%,141.5%,43.8*,4.47µM*
CCOC(=O)c1ccc(NC(=O)c2cc(F)c(F)cc2Cl)cc1,-0.4%,18.0*,-12.6%,10.7%,47.8,-13.8%[46.1 µM]
Cc1ccc2c(c1)C(SCC(=O)NCCc1ccccc1)CC1(CCCC1)O2 (centres undefined),2.2%,1.0,-16.4%,-29.0%,-10.7,-2.4%
O=C(NCC(c1ccco1)N1CCCC1)c1cccc(NS(=O)(=O)c2ccccc2)c1 (centres undefined),5.6%,/,?,10.4µM*,/,-29.9%
O=C(CN1C(=O)CSc2ncccc21)Nc1cccc(Cl)c1,/,11.3,2.1%,16.5µM*,19.4,/
COCC(C)N1C(=O)Cc2c1nc(N)c1c(N)nc(N3CCN(c4ccccc4F)CC3)c(C#N)c21 (centres undefined),?,6.5,1.31µM*,5.86µM*,-3.3,16.4µM*
COc1cccc(CN2CCSCC2)c1,1.3%,-7.5,5.9%,/,-7.0,4.3%
CCCn1cnc2c(SCc3ccccc3Cl)nc(N)nc21,11.2µM*,/,/,/,/,7.08µM*
O=C(c1ccc(S(=O)(=O)N2CCOCC2)cc1)N(c1ccccc1)C1C=CS(=O)(=O)C1 (centres undefined),3.0%,-3.1,?,-0.2%,5.1,0.3%
CCOc1ccc(CCNC(=O)c2cccc(C#N)c2)cc1OCC,/,4.8,?,10.4µM*,-6.5,-27.0%[46.1 µM]
O=C(Nc1cccc(C(=O)N2CCOCC2)c1)c1ccc([N+](=O)[O-])cc1,/,-0.6,5.3%,1.9%,-10.9,/
CN1CCN(C(=O)C2=C[C@H](c3ccccc3)C[C@H](OCc3ccc(CO)cc3)O2)CC1,/,7.5*,6.7%,?,1.4,/
CC1SC(=S)N(c2ccc(N(C)C)cc2)C1=O (centres undefined),4.1%[46.1 µM],-0.5,?,?,-5.3,1.4%[46.1 µM]
